According to PubChem BioAssay (EPA / NIEHS):
Some structures have more than one record in an assay (separate samples or runs), and their calls can disagree. Calls of active or inactive are those of the source. Rule for the calls: active = hit-call score of the fitted dose curve at least 0.9, where 1 is the maximum; inactive = score below 0.9.

How the values were obtained:
[1] = read-out: Interferon-gamma inducible Protein 10 (IP10), CXCL10 (gene 3627); experiment: BSK_hDFCGF_IP10: BioMAP Diversity Plus: hDFCGF Assay for Interferon-gamma inducible Protein 10 (IP10) Biomarker Activity (AID 2283053); conditions: primary human foreskin fibroblasts; actives raise or lower the signal
Outline: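 ELISA quantification of IP-10 after a 24 h chemical exposure of human dermal foreskin fibroblast primary cultures. Both increases and decreases versus DMSO fitted.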

[2] = read-out: Urokinase-type plasminogen activator receptor (uPAR), PLAUR (gene 5329); experiment: BSK_CASM3C_uPAR: BioMAP Diversity Plus: CASM3C Assay for Urokinase-type plasminogen activator receptor (uPAR) Biomarker Activity (AID 2283054); conditions: primary human coronary artery smooth muscle cells; actives raise or lower the signal;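 note: cell-surface uPAR protein level quantified by ELISA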
[3] = read-out: Vascular cell adhesion molecule 1 (VCAM1), VCAM1 (gene 7412); experiment: BSK_CASM3C_VCAM1: BioMAP Diversity Plus: CASM3C Assay for Vascular cell adhesion molecule 1 (VCAM1) Biomarker Activity (AID 2283055); conditions: primary human coronary artery smooth muscle cells; actives raise or lower the signal;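 note: VCAM-1 protein level quantified by ELISA on the cells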
[4] = read-out: Collagen III, COL3A1 (gene 1281); experiment: BSK_hDFCGF_CollagenIII: BioMAP Diversity Plus: hDFCGF Assay for Collagen III Biomarker Activity (AID 2283056); conditions: primary human foreskin fibroblasts; actives raise or lower the signal
Outline: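 Human foreskin fibroblast primary cultures sampled 24 h after dosing; Collagen III quantified by ELISA. Signal fitted bidirectionally against DMSO baseline.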

[5] = read-out: Epidermal growth factor receptor (EGFR), EGFR (gene 1956); experiment: BSK_hDFCGF_EGFR: BioMAP Diversity Plus: hDFCGF Assay for Epidermal growth factor receptor (EGFR) Biomarker Activity (AID 2283057); conditions: primary human foreskin fibroblasts; actives raise or lower the signal
Outline: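 EGFR levels by ELISA in human dermal fibroblast cultures, 24 h post-treatment, fitted bidirectionally versus DMSO. Parallel wells stained with sulforhodamine B to detect overt cytotoxicity.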

[6] = read-out: Interleukin-8 (IL8), CXCL8 (gene 3576); experiment: BSK_hDFCGF_IL8: BioMAP Diversity Plus: hDFCGF Assay for Interleukin-8 (IL8) Biomarker Activity (AID 2283058); conditions: primary human foreskin fibroblasts; actives raise or lower the signal
Outline: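 Primary human foreskin fibroblasts (hDFCGF system) dosed with chemical; IL-8 measured by ELISA 24 hours later. Bidirectional curve fitting relative to DMSO baseline; cytotoxicity tracked in parallel cultures by SRB total protein staining.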

[7] = BSK_hDFCGF_Proliferation: Cell Proliferation Assessment in the BioMAP Diversity Plus: hDFCGF Assay (AID 2283059); conditions: primary human foreskin fibroblasts;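 note: curves fitted for both rise and fall of signal versus DMSO baseline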
Outline: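 This proliferation readout used SRB total-protein staining of human foreskin fibroblasts […], normalized to DMSO with bidirectional curve fitting.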

[8] = read-out: Macrophage colony-stimulating factor (MCSF), CSF1 (gene 1435); experiment: BSK_hDFCGF_MCSF: BioMAP Diversity Plus: hDFCGF Assay for Macrophage colony-stimulating factor (MCSF) Biomarker Activity (AID 2283060); conditions: primary human foreskin fibroblasts; actives raise or lower the signal
Outline: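 Human foreskin fibroblast primary cultures; M-CSF measured by ELISA 24 hours after chemical dosing. Bidirectional fitting relative to DMSO, with overt cytotoxicity tracked by parallel SRB total-protein staining (0.1% SRB, 10% TCA fixation, 560 nm).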

[9] = BSK_hDFCGF_SRB: Viability Assessment in the BioMAP Diversity Plus: hDFCGF Assay (AID 2283061); conditions: primary human foreskin fibroblasts;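 note: cells exposed to compound for 24 h before the read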
Outline: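 Human foreskin fibroblasts in 96-well plates were treated 24 h. Total protein was measured by 0.1% SRB staining after 10% TCA fixation, read at 560 nm. Data were fitted bidirectionally against DMSO.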

[10] = read-out: TIMP metallopeptidase inhibitor 1 (TIMP1), TIMP1 (gene 7076); experiment: BSK_hDFCGF_TIMP1: BioMAP Diversity Plus: hDFCGF Assay for TIMP metallopeptidase inhibitor 1 (TIMP1) Biomarker Activity (AID 2283062); conditions: primary human foreskin fibroblasts; actives raise or lower the signal
Outline: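 Human foreskin fibroblast primary cultures dosed for 24 h; secreted/surface TIMP-1 quantified by ELISA. Bidirectional curve fitting against DMSO baseline; cytotoxicity tracked in parallel cultures by SRB total-protein staining.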

[11] = read-out: Monokine induced gamma interferon (MIG), CXCL9 (gene 4283); experiment: BSK_hDFCGF_MIG: BioMAP Diversity Plus: hDFCGF Assay for Monokine induced gamma interferon (MIG) Biomarker Activity (AID 2283063); conditions: primary human foreskin fibroblasts; actives raise or lower the signal
Outline: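 MIG/CXCL9 measured by ELISA 24 h after dosing primary human skin fibroblasts. Activity fitted in both directions against DMSO controls. Cytotoxicity was checked in parallel cultures by SRB staining read at 560 nm.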

[12] = read-out: Matrix Metallopeptidase 1 (MMP1), MMP1 (gene 4312); experiment: BSK_hDFCGF_MMP1: BioMAP Diversity Plus: hDFCGF Assay for Matrix Metallopeptidase 1 (MMP1) Biomarker Activity (AID 2283064); conditions: primary human foreskin fibroblasts; actives raise or lower the signal
Outline: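 ELISA read-out of MMP1 from human foreskin fibroblasts (primary skin cells), 24 h post-dose. Gain or loss of signal was fitted bidirectionally versus DMSO negative control; cytotoxicity was checked by SRB in parallel cultures.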

[13] = read-out: Vascular cell adhesion molecule 1 (VCAM1), VCAM1 (gene 7412); experiment: BSK_hDFCGF_VCAM1: BioMAP Diversity Plus: hDFCGF Assay for Vascular cell adhesion molecule 1 (VCAM1) Biomarker Activity (AID 2283065); conditions: primary human foreskin fibroblasts; actives raise or lower the signal
Outline: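 Human foreskin fibroblast primary cells dosed with chemical, VCAM-1 measured by ELISA at 24 h. Bidirectional curve fitting relative to DMSO as negative control/baseline.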

[14] = read-out: Plasminogen activator inhibitor-1 (PAI1), SERPINE1 (gene 5054); experiment: BSK_hDFCGF_PAI1: BioMAP Diversity Plus: hDFCGF Assay for Plasminogen activator inhibitor-1 (PAI1) Biomarker Activity (AID 2283066); conditions: primary human foreskin fibroblasts; actives raise or lower the signal
Outline: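 PAI-1 levels in human dermal foreskin fibroblasts were quantified by ELISA 24 h after dosing, with gain or loss analysed against DMSO. Overt cytotoxicity was checked by sulforhodamine B total-protein staining in parallel cultures.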

[15] = read-out: Intercellular Adhesion Molecule 1 (ICAM1), ICAM1 (gene 3383); experiment: BSK_KF3CT_ICAM1: BioMAP Diversity Plus: KF3CT Assay for Intercellular Adhesion Molecule 1 (ICAM1) Biomarker Activity (AID 2283067); conditions: primary human keratinocytes with fibroblasts; actives raise or lower the signal
Outline: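 Human keratinocyte–foreskin fibroblast co-culture was treated for 24 h. Cell-surface ICAM-1 was quantified by ELISA, fitted bidirectionally relative to DMSO. Cytotoxicity was checked in parallel cultures by SRB total-protein staining.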

[16] = read-out: Interferon-gamma inducible Protein 10 (IP10), CXCL10 (gene 3627); experiment: BSK_KF3CT_IP10: BioMAP Diversity Plus: KF3CT Assay for Interferon-gamma inducible Protein 10 (IP10) Biomarker Activity (AID 2283068); conditions: primary human keratinocytes with fibroblasts; actives raise or lower the signal
Outline: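 Signal is secreted/surface IP-10 by ELISA in a human primary skin co-culture of keratinocytes and foreskin fibroblasts, taken 24 h post-dosing; DMSO served as negative control.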

[17] = BSK_KF3CT_SRB: Viability Assessment in the BioMAP Diversity Plus: KF3CT Assay (AID 2283069); conditions: primary human keratinocytes with fibroblasts;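 note: read 24 h after compound addition; fitted for both signal gain and loss against DMSO baseline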
Outline: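 SRB read-out at 560 nm (0.1% stain, TCA-fixed cells) gauges overt cytotoxicity in a human skin keratinocyte–fibroblast co-culture 24 h post-dosing. Signal change was fitted bidirectionally relative to DMSO control.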

[18] = read-out: Interleukin-1 alpha (IL1a), IL1A (gene 3552); experiment: BSK_KF3CT_IL1a: BioMAP Diversity Plus: KF3CT Assay for Interleukin-1 alpha (IL1a) Biomarker Activity (AID 2283070); conditions: primary human keratinocytes with fibroblasts; actives raise or lower the signal
Outline: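 Primary skin co-culture (keratinocytes, foreskin fibroblasts), 24 h exposure; ELISA for IL-1a; bidirectional curve fit vs DMSO.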

[19] = read-out: Transforming growth factor beta 1 (TGFb1), TGFB1 (gene 7040); experiment: BSK_KF3CT_TGFb1: BioMAP Diversity Plus: KF3CT Assay for Transforming growth factor beta 1 (TGFb1) Biomarker Activity (AID 2283072); conditions: primary human keratinocytes with fibroblasts; actives raise or lower the signal
Outline: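 ELISA quantifies TGF-b1 at 24 h post-dose in a primary human skin co-culture of keratinocytes and fibroblasts, with gain or loss judged against DMSO. Parallel SRB total-protein staining flags overt cytotoxicity.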

[20] = read-out: TIMP metallopeptidase inhibitor 2 (TIMP2), TIMP2 (gene 7077); experiment: BSK_KF3CT_TIMP2: BioMAP Diversity Plus: KF3CT Assay for TIMP metallopeptidase inhibitor 2 (TIMP2) Biomarker Activity (AID 2283071); conditions: primary human keratinocytes with fibroblasts; actives raise or lower the signal
Outline: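 TIMP-2 measured by ELISA at 24 h in human keratinocyte/fibroblast primary co-cultures exposed to chemicals. Both increases and decreases were fitted against DMSO. Parallel cultures were stained with SRB for total protein as an overt-cytotoxicity check.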

Measured: AC50

CCOc1ccc2[nH]cc(C(=O)NCc3ccccc3)c(=O)c2n1
active: [5] 3.97 µM
not listed: [20]
inactive: all other assays above

c1ccc2ncccc2c1
not listed: [12]
inactive: all other assays above

CCCCOC(=O)c1ccccc1
not listed: [20]
inactive: all other assays above

O=S(=O)(O)c1ccc(N=Nc2c(O)ccc3cc(S(=O)(=O)O)ccc23)cc1
inactive: all assays above

O=C(O)c1cccc(C(=O)O)c1
not listed: [12]
inactive: all other assays above

CCCCC(CC)C(=O)OCCOCCOCCOC(=O)C(CC)CCCC (centres undefined)
active: [4] 20 µM | [7] 11 µM | [8] 10.7 µM
not listed: [12] | [20]
inactive: all other assays above

O=S(=O)(O)CCC(F)(F)C(F)(F)C(F)(F)C(F)(F)C(F)(F)C(F)(F)F
inactive: [1] | [2] | [3] | [4] | [5] | [6] | [7] | [8] | [9] | [10] | [11] | [12] | [13] | [14] | [15] | [16] | [17] | [18]
active: [8] 6.02 µM | [9] 8.85 µM
